This note sets out measurements from PubChem BioAssay (NCATS).

Unmarked numbers belong to inactive results. Active and inactive are the calls of the source. Calls come from the whole dose curve; as a rule, active = well fitted curve in the direction sought with a large enough effect; inactive = no such curve, though single readings can be large or run the other way.

The nature of the test: qHTS for small molecule inhibitors of Yes1 kinase: Counter Assay (AID 686950).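 Note: no kinase present so only ADP-Glo detection of a fixed ADP amount is tested; luminescence from ADP-Glo reporting ADP in a fixed ATP and ADP mixture; 0% = DMSO wells with ATP plus ADP and -100% = ATP-only wells without ADP.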 The following applies: series mostly up to 76.9 µM; activity change, negative = inhibition: at the top concentration. Summed up: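 Luminescence read-out from ADP-Glo quantifies a fixed ADP amount (0.02 mM ADP with 0.08 mM ATP) after 60 min at room temperature; signal is normalized between DMSO wells with ATP/ADP and with 0.1 mM ATP alone.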
Regarding `O=S(=O)(CCOCc1ccc(-c2ccc3ncnc(Nc4ccc(OCc5cccc(F)c5)c(Cl)c4)c3c2)o1)c1ccccc1`, the “activity change, negative = inhibition” value is 0.528%.

Consider `Nc1ncnc2occ(-c3ccc(NC(=O)Nc4cccc(C(F)(F)F)c4)cc3)c12`, for which the “activity change, negative = inhibition” value is 0.215%.

In the case of `c1cnn2ncc(-c3ccnc(Nc4ccc5c(c4)OCCO5)n3)c2c1`, the “activity change, negative = inhibition” value was -1.82%.

For the molecule `CCn1c(-c2nonc2N)nc2c(C#CC(C)(C)O)nc(OCC(N)c3ccccc3)cc21` (centres undefined), the outcome was inactive.

For the molecule `c1cc(-c2cnn3nc(N4CCOCC4)ccc23)nc(NC2CC2)n1`, the “activity change, negative = inhibition” value was 1.81%.

For `CCCN1CCC=C(c2ccc(Nc3nc(Nc4ccccc4C(N)=O)c4cc[nH]c4n3)c(C)c2)C1`, the “activity change, negative = inhibition” value was 323%.

Consider `COc1ccccc1Oc1nccc(-c2c(-c3ccc(F)cc3)ncn2C2CCNCC2)n1`, for which the “activity change, negative = inhibition” value is -1.76%.

In the case of `OCCCNc1nccc(-c2c(-c3ccc(F)cc3)nn3cc(C(F)(F)F)ccc23)n1`, the “activity change, negative = inhibition” value is -3.91%.

Take `COc1cc2c(cc1Nc1nc(Nc3ccsc3C(N)=O)c3cc[nH]c3n1)N(C(=O)CN(C)C)CCC2(C)C`: the “activity change, negative = inhibition” value was 477%.

Take `CN(C)CCOc1ccc(-c2cc(-c3ccc4c(c3)CCC4=NO)c(-c3ccncc3)o2)cc1`: the “activity change, negative = inhibition” value was 21.2%.

For `CN1CCC(n2cnc(-c3ccc(F)cc3)c2-c2ccnc(N)n2)CC1`, the “activity change, negative = inhibition” value was 2.8%.

`CCN1CCC(C(=O)Nc2n[nH]c3nnc(-c4cccc(F)c4F)cc23)CC1`: the “activity change, negative = inhibition” value is 1.59%.

As to `Fc1ccc(-c2c(-c3ccncc3)nc3n2CCS3)cc1`, the “activity change, negative = inhibition” value was 0.28%.

With `CN(C)C(=O)OC1CNC(C#Cc2cc3ncnc(Nc4ccc(OCc5cccc(F)c5)c(Cl)c4)c3s2)C1` (centres undefined), the result was inactive.

Consider `COc1cc(C=NNc2ncnc3c2cnn3C(C)C)ccc1O`, for which the “activity change, negative = inhibition” value was 3.6%.

In the case of `CC(C)c1ccc(Nc2nccc(-c3cnn4ncccc34)n2)cc1`, the “activity change, negative = inhibition” value is -3.85%.

Turning to `COc1ccccc1C1=C(Nc2ccccc2)C(=O)NC1=O`, the “activity change, negative = inhibition” value is -2.08%.

With `O=S(=O)(CCNCc1ccc(-c2ccc3ncnc(Nc4ccc(OCc5cccc(F)c5)c(Cl)c4)c3c2)o1)c1ccccc1`, the “activity change, negative = inhibition” value was 7.85%.

Regarding `Cc1cc(O)cc(C)c1C=Cc1cncc(C(=O)N(C)C)c1`, the “activity change, negative = inhibition” value is 3.19%.

In the case of `Oc1[nH]c2ccccc2c1C=Nc1ccc(-n2cncn2)cc1`, the “activity change, negative = inhibition” value was -0.552%.

In the case of `COc1cc2c(cc1Nc1nc(Nc3ccsc3C(N)=O)c3cc[nH]c3n1)N(C(=O)CN(C)C)CCC2`, the “activity change, negative = inhibition” value is -1.27%.

On to `NC(=O)c1sc(-n2cnc3cc(C(F)(F)F)ccc32)cc1OCc1ccccc1Br`, for which the “activity change, negative = inhibition” value was 2.62%.

Consider `CCNC(=O)OC1CNC(C#Cc2cc3ncnc(Nc4ccc(OCc5cccc(F)c5)c(Cl)c4)c3s2)C1` (centres undefined), for which the “activity change, negative = inhibition” value is 1.06%.

Turning to `O=C1NC(=O)C(c2cccc([N+](=O)[O-])c2)=C1Nc1cc(Cl)c(O)c(Cl)c1`, the “activity change, negative = inhibition” value is -3.81%.

Take `COc1cccc(-n2ncc3c(NN=Cc4ccc(S(C)(=O)=O)cc4)ncnc32)c1`: the “activity change, negative = inhibition” value was -2%.

With `COc1cccc(Nc2nccc(-c3cnn4ncccc34)n2)c1`, the “activity change, negative = inhibition” value is -1.92%.

Regarding `COc1cc(N2CCN(C(C)C)CC2)ccc1Nc1nc(Nc2cccc(F)c2C(=O)O)c2cc[nH]c2n1`, the “activity change, negative = inhibition” value is 11.5%.

Consider `Cc1ccc(C(=O)NC2CCC2)cc1-c1ccc(C(=O)NCC2CC2)cc1`, for which the “activity change, negative = inhibition” value was 0.632%.

`O=C(Nc1n[nH]c2cc(-c3ccccc3)ccc12)C1CC1`: the “activity change, negative = inhibition” value was -2.7%.
